IL1B NFkB inh: inhibitors of IL-1B driven NFkB p65 nuclear import, primary screen, imaging, HUVEC, IL-1B stimulus, high-content imaging; AID 796, 2007; inhibition, % at 2 µM; HUVEC IL-1B NFkB p65 nuclear translocation imaging; actives 0.43% (n = 94,000);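 active = inhibition above about 30% together with a positive call from visual inspection of the well image, limit read from the data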;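 note: nuclear over cytoplasmic p65 intensity ratio measured by imaging; 0% = IL-1B stimulated DMSO wells and 100% = unstimulated DMSO wells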
IL1B cytotox: cytotoxicity in IL-1B stimulated HUVEC, primary screen, cytotoxicity control for IL-1B NFkB translocation project, imaging, Hoechst nuclear count, IL-1B stimulus; AID 845, 2007; actives 0.41% (n = 94,000); cell count reduction, % at 2 µM; HUVEC cell count loss;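 active = cell count reduction more than 3 SD above the screen-wide mean, cut at about 70% in these data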;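 note: normalized per plate to untreated control cells as the no-loss baseline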
NFkB transloc pot: enhancers of NFkB p65 translocation in HUVEC – imaging, IL-1B stimulus, high-content imaging, primary screen; actives 0.3% (n = 94,000); AID 819, 2007; HUVEC IL-1B NFkB p65 nuclear translocation imaging; activation, % at 2 µM;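 active = activation above 40%, about the mean plus 3 SD, also judged a hit on visual image review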;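 note: percent activation is computed from the nuclear over cytoplasmic p65 intensity ratio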
JNK3 blocker: JNK3 kinase activity inhibitors, primary screen, biochemical, human, purified enzyme | inhibition, % at 8 µM | HTS | actives 0.61% (n = 60,000); in the data active = inhibition above about 17%;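 note: 0% = DMSO and 100% = reference inhibitor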
Target sequence (P53779 whole entry, looked up): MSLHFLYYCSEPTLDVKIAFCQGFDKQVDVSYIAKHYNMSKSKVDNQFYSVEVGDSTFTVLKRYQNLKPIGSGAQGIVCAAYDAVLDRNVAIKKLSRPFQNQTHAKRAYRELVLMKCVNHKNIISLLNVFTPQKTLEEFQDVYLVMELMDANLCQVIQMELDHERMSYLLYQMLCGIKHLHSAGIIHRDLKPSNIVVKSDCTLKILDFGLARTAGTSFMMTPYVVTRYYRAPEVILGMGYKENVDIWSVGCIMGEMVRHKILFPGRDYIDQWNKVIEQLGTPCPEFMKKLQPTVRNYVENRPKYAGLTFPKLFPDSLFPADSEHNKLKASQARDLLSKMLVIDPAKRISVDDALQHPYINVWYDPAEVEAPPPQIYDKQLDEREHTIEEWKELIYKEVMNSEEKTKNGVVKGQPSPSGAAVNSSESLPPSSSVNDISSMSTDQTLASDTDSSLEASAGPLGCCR
PTK2B oligo ant: antagonists of Pyk2 self-association, primary screen, Q293 cells, FERM NanoBiT luminescence, HTS | AID 1347419, 2020 | z-score (the deposit names both 25 µM and 10 µM) | actives 0.83% (n = 99,000) | Protein-tyrosine kinase 2-beta (Homo sapiens), Q14289 | stronger effect = lower value;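 active = Z-score of -3 or lower, scaled per plate to the spread of control and sample wells; inactive = z-score above -3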;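 note: negative z-score means lost luminescence so less FERM oligomerization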
FAK inh: FAK kinase inhibitors, primary screen, biochemical; biochemical FAK kinase activity assay; inhibition, %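 (tested at 7 µM)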; actives 0.84% (n = 97,000); in the data active = inhibition above about 19%;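 note: 0% = DMSO and 100% = reference compound high control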
* = called active by the depositor. Hits are enriched below; roughly 2.4% of the tested compounds scored in any of these assays.

What do the screens show for `c1ccc(-n2ncc3c(NCc4ccco4)ncnc32)cc1`?
IL1B NFkB inh: 5.7; IL1B cytotox: -3.7; NFkB transloc pot: -5.7; JNK3 blocker: 20.3*; PTK2B oligo ant: -1.22; FAK inh: 1.7

What do the screens show for `Cc1ccc(S(=O)(=O)c2nc(Nc3nccs3)sc2Cl)cc1`?
IL1B NFkB inh: -32.0; IL1B cytotox: 3.9; NFkB transloc pot: 32.0; JNK3 blocker: -1.5; PTK2B oligo ant: -3.15*; FAK inh: -8.0

How did COc1ccccc1-c1cc(C(=O)N/N=C/C=C/c2ccccc2[N+](=O)[O-])c2ccccc2n1 do in these assays?
IL1B NFkB inh: -41.9; IL1B cytotox: -2.1; NFkB transloc pot: 41.9*; PTK2B oligo ant: -0.95; FAK inh: 1.9

How did O=C(Nc1nnc(C(F)(F)F)s1)c1ccc(N2C(=O)C3C4C=CC(C4)C3C2=O)cc1 (centres undefined) do in these assays?
IL1B NFkB inh: 0.9; IL1B cytotox: -4.5; NFkB transloc pot: -0.9; PTK2B oligo ant: -0.04; FAK inh: -4.3

How did Cc1cccc(N2CCCn3c2nc2c3c(=O)n(CCN3CCOCC3)c(=O)n2C)c1 do in these assays?
IL1B NFkB inh: -2.0; IL1B cytotox: -6.5; NFkB transloc pot: 2.0; JNK3 blocker: -0.9; PTK2B oligo ant: -0.07; FAK inh: 6.3

What do the screens show for `N#C/C(=C(\O)Cc1ccccc1)c1nc2ccccc2[nH]1`?
IL1B NFkB inh: -25.3; IL1B cytotox: 10.5; NFkB transloc pot: 25.3; PTK2B oligo ant: -0.23; FAK inh: 3.1

Results for Cc1ccccc1Nc1nn2c(=O)c3ccccc3nc2s1 ?
IL1B NFkB inh: -3.9; IL1B cytotox: -22.9; NFkB transloc pot: 3.9; JNK3 blocker: 25.7*; PTK2B oligo ant: -1.34; FAK inh: 2.5

Results for Clc1ccc(Cl)c(-c2ccc(/C=N/c3ncn[nH]3)o2)c1 ?
IL1B NFkB inh: 1.5; IL1B cytotox: -13.2; NFkB transloc pot: -1.5; JNK3 blocker: 2.4; PTK2B oligo ant: 0.58; FAK inh: -29.2

What do the screens show for `CC(C)N(C(=O)CSc1nc2ccccc2n1Cc1ccc(F)cc1)C(C)C`?
IL1B NFkB inh: -3.0; IL1B cytotox: 8.6; NFkB transloc pot: 3.0; PTK2B oligo ant: -1.59; FAK inh: -1.2

What do the screens show for `c1ccc(CCn2nnnc2C(c2cccnc2)N2CCN(c3nc4ccccc4s3)CC2)cc1` (centres undefined)?
IL1B NFkB inh: -7.7; IL1B cytotox: 18.0; NFkB transloc pot: 7.7; JNK3 blocker: 2.6; PTK2B oligo ant: -3.05*; FAK inh: 1.4

What do the screens show for `Cc1ccc(S(=O)(=O)N(C)Cc2ccc(-c3nnc4n3CCC4)cc2)cc1`?
IL1B NFkB inh: 0.8; IL1B cytotox: -18.7; NFkB transloc pot: -0.8; JNK3 blocker: 5.5; PTK2B oligo ant: -1.09; FAK inh: -0.1

What do the screens show for `CCOC(=O)N1CCC(NC(=O)c2cc(C(=O)Nc3ccc(OCC)cc3)ccc2CO)CC1`?
IL1B NFkB inh: -8.4; IL1B cytotox: -6.4; NFkB transloc pot: 8.4; JNK3 blocker: 10.5; PTK2B oligo ant: 1.35; FAK inh: -10.1

What do the screens show for `COc1ccc(-n2nnnc2SCC(=O)Nc2nnn(C)n2)cc1`?
IL1B NFkB inh: -3.5; IL1B cytotox: 1.3; NFkB transloc pot: 3.5; PTK2B oligo ant: 0.97; FAK inh: -1.9

What do the screens show for `CC1CN(C)C(c2ccccc2)C(C)C12NC(=O)NC2=O` (centres undefined)?
IL1B NFkB inh: 14.5; IL1B cytotox: -10.5; NFkB transloc pot: -14.5; PTK2B oligo ant: 0.84; FAK inh: 1.3

How did Cc1ccccc1-n1nc(C)c2cc(C(=O)NCc3cccnc3)sc21 do in these assays?
IL1B NFkB inh: 0.4; IL1B cytotox: 10.7; NFkB transloc pot: -0.4; JNK3 blocker: 57.0*; PTK2B oligo ant: -1.86; FAK inh: -0.8

How did O=C(NO)c1ccc(C(=O)N(C2CCCCC2)C2CCCCC2)cc1 do in these assays?
IL1B NFkB inh: -43.5; IL1B cytotox: 1.1; NFkB transloc pot: 43.5*; JNK3 blocker: 1.3; PTK2B oligo ant: -0.27; FAK inh: -2.3

How did C=CCn1c(=O)/c(=C/c2ccc(Cl)cc2)s/c1=C(/C#N)c1nnc2n1CCCCC2 do in these assays?
IL1B NFkB inh: -15.7; IL1B cytotox: -19.3; NFkB transloc pot: 15.7; JNK3 blocker: -2.2; PTK2B oligo ant: -1.97; FAK inh: 0.8

Results for Cc1ccsc1C(=O)Nc1cc(C(C)(C)C)nn1-c1ccccc1 ?
IL1B NFkB inh: -23.9; IL1B cytotox: -22.7; NFkB transloc pot: 23.9; PTK2B oligo ant: -0.46; FAK inh: -0.8

Results for CCOC(=O)C1C(=O)NC(C)C1c1ccccc1 (centres undefined) ?
IL1B NFkB inh: -4.6; IL1B cytotox: -24.8; NFkB transloc pot: 4.6; JNK3 blocker: -5.9; PTK2B oligo ant: 0.07; FAK inh: -1.2

What do the screens show for `N#CC1=C2SCC(O)(c3ccccc3)N2C(=O)CC1c1ccccc1F` (centres undefined)?
IL1B NFkB inh: -19.5; IL1B cytotox: -8.1; NFkB transloc pot: 19.5; PTK2B oligo ant: -3.05*; FAK inh: 1.4

What do the screens show for `CCc1nc(NCc2ccc3c(c2)OCO3)c2oc3ccccc3c2n1`?
IL1B NFkB inh: -21.9; IL1B cytotox: -4.3; NFkB transloc pot: 21.9; PTK2B oligo ant: -0.34; FAK inh: 0.4

Results for Cn1c(N)c(C(=O)COC(=O)c2ccco2)c(=O)n(C)c1=O ?
IL1B NFkB inh: 2.3; IL1B cytotox: -14.7; NFkB transloc pot: -2.3; JNK3 blocker: 4.2; PTK2B oligo ant: -0.17; FAK inh: 1.1

Results for COc1ccc(OC)c(NC(=O)c2cc3ccccc3o2)c1 ?
IL1B NFkB inh: -1.2; IL1B cytotox: 8.5; NFkB transloc pot: 1.2; JNK3 blocker: 3.0; PTK2B oligo ant: -1.27; FAK inh: 1.1

How did COc1ccc(-n2ncc(S(=O)(=O)c3ccccc3)c2-c2ccc(Cl)cc2)cc1 do in these assays?
IL1B NFkB inh: 11.9; IL1B cytotox: 2.4; NFkB transloc pot: -11.9; PTK2B oligo ant: -3.27*; FAK inh: -2.1

Results for Nc1nc2ccc(O)cc2s1 ?
IL1B NFkB inh: 35.1*; IL1B cytotox: -33.1; NFkB transloc pot: -35.1; PTK2B oligo ant: 0.06; FAK inh: 1.0

Results for O=C(NCC(c1cccnc1)N1CCN(c2ccc(F)cc2)CC1)OCc1ccccc1 (centres undefined) ?
IL1B NFkB inh: -10.9; IL1B cytotox: 12.4; NFkB transloc pot: 10.9; PTK2B oligo ant: -2.98; FAK inh: -1.6

What do the screens show for `COc1ccc(-c2c3c([nH]c(=S)c2C#N)CCC3)cc1`?
IL1B NFkB inh: -17.7; IL1B cytotox: -29.6; NFkB transloc pot: 17.7; JNK3 blocker: 46.0*; PTK2B oligo ant: 0.92; FAK inh: 0.9

How did CCOC(=O)c1cnn(-c2c(Cc3ccccc3)c(C)nc3c(-c4ccccc4)c(C)nn23)c1N do in these assays?
IL1B NFkB inh: -3.4; IL1B cytotox: 13.3; NFkB transloc pot: 3.4; PTK2B oligo ant: -3.95*; FAK inh: -1.0

How did COCCn1c(-c2ccc(Cl)cc2)cnc1SCC(=O)NCc1cccs1 do in these assays?
IL1B NFkB inh: -22.2; IL1B cytotox: -16.8; NFkB transloc pot: 22.2; JNK3 blocker: 7.0; PTK2B oligo ant: -0.3; FAK inh: -0.4

What do the screens show for `COc1cccc(-c2nc(-c3ccccc3)no2)c1`?
IL1B NFkB inh: 5.7; IL1B cytotox: 1.6; NFkB transloc pot: -5.7; JNK3 blocker: 0.3; PTK2B oligo ant: 0.07; FAK inh: 0.0

What do the screens show for `O=C(CN(C(=O)Cn1nnc(-c2cccs2)n1)c1ccc2c(c1)OCCO2)NCc1ccccc1`?
IL1B NFkB inh: 22.8; IL1B cytotox: -8.6; NFkB transloc pot: -22.8; PTK2B oligo ant: -3.05*; FAK inh: 3.6
